# Active and inactive are the calls of the source. How the source made its calls: active means hit-call score of the fitted dose curve at least 0.9, where 1 is the maximum; inactive means score below 0.9.
# Tests used:
# [1] = read-out: TIMP metallopeptidase inhibitor 2 (TIMP2), TIMP2 (gene 7077); assay: BSK_KF3CT_TIMP2: BioMAP Diversity Plus: KF3CT Assay for TIMP metallopeptidase inhibitor 2 (TIMP2) Biomarker Activity (AID 2283071); settings: primary human keratinocytes with fibroblasts; actives raise or lower the signal
# Outline: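 TIMP-2 measured by ELISA at 24 h in human keratinocyte/fibroblast primary co-cultures exposed to chemicals. Both increases and decreases were fitted against DMSO. Parallel cultures were stained with SRB for total protein as an overt-cytotoxicity check.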
# [2] = read-out: Transforming growth factor beta 1 (TGFb1), TGFB1 (gene 7040); assay: BSK_KF3CT_TGFb1: BioMAP Diversity Plus: KF3CT Assay for Transforming growth factor beta 1 (TGFb1) Biomarker Activity (AID 2283072); settings: primary human keratinocytes with fibroblasts; actives raise or lower the signal
# Outline: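 ELISA quantifies TGF-b1 at 24 h post-dose in a primary human skin co-culture of keratinocytes and fibroblasts, with gain or loss judged against DMSO. Parallel SRB total-protein staining flags overt cytotoxicity.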
# [3] = read-out: C-C motif chemokine 2 (Homo sapiens) (UniProt P13500); assay: BSK_KF3CT_MCP1: BioMAP Diversity Plus: KF3CT Assay for Monocyte Chemoattractant Protein 1 (MCP1/CCL2) Biomarker Activity (AID 2283073); settings: primary human keratinocytes with fibroblasts; actives raise or lower the signal
# Outline: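 Biomarker MCP-1 is measured by ELISA in primary human keratinocytes co-cultured with foreskin fibroblasts, 24 h after chemical treatment; DMSO serves as the negative control and activity baseline.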
# [4] = read-out: Matrix Metallopeptidase 9 (MMP9), MMP9 (gene 4318); assay: BSK_KF3CT_MMP9: BioMAP Diversity Plus: KF3CT Assay for Matrix Metallopeptidase 9 (MMP9) Biomarker Activity (AID 2283074); settings: primary human keratinocytes with fibroblasts; actives raise or lower the signal
# Outline: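 ELISA read-out of MMP-9 at 24 h post-dosing in a co-culture of human skin keratinocytes and foreskin fibroblasts. Gain or loss of signal was fitted in both directions against DMSO.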
# [5] = read-out: urokinase plasminogen activator (uPA), PLAU (gene 5328); assay: BSK_KF3CT_uPA: BioMAP Diversity Plus: KF3CT Assay for urokinase plasminogen activator (uPA) Biomarker Activity (AID 2283075); settings: primary human keratinocytes with fibroblasts; actives raise or lower the signal
# Outline: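 Skin co-culture (keratinocytes + foreskin fibroblasts), human primary; 24 h post-dose; uPA by ELISA; gain/loss fit vs DMSO baseline.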
# CD40, CD40 (gene 958) [6] = assay: BSK_LPS_CD40: BioMAP Diversity Plus: LPS Assay for CD40 Biomarker Activity (AID 2283076); settings: primary human HUVEC with PBMC; actives raise or lower the signal
# Outline: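 Using a multiplexed primary human co-culture (umbilical vein endothelium plus PBMC), CD40 was read by ELISA 24 h after dosing, with cytotoxicity tracked by sulforhodamine B staining of parallel cultures and activity fitted bidirectionally versus DMSO.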
# [7] = read-out: E-selectin (Homo sapiens) (UniProt P16581); assay: BSK_LPS_Eselectin: BioMAP Diversity Plus: LPS Assay for Eselectin Biomarker Activity (AID 2283077); settings: primary human HUVEC with PBMC; actives raise or lower the signal
# Outline: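 Dose chemical onto LPS-driven HUVEC/PBMC co-culture; after 24 h, run ELISA for E-selectin; fit up- and down-going responses relative to DMSO control.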
# [8] = read-out: Interleukin-8 (IL8), CXCL8 (gene 3576); assay: BSK_LPS_IL8: BioMAP Diversity Plus: LPS Assay for Interleukin-8 (IL8) Biomarker Activity (AID 2283078); settings: primary human HUVEC with PBMC; actives raise or lower the signal
# Outline: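 In this LPS system, chemical-treated human umbilical vein endothelium/PBMC co-cultures were harvested at 24 h for IL-8 ELISA.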
# [9] = BSK_LPS_SRB: Viability Assessment in the BioMAP Diversity Plus: LPS Assay (AID 2283079); settings: primary human HUVEC with PBMC;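 further: total protein by sulforhodamine B absorbance as a cytotoxicity measure; measured one day after compound addition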
# Outline: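 Cytotoxicity endpoint in human endothelial–PBMC co-culture: 24 h exposure, then SRB (0.1%) staining, 560 nm read.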
# [10] = read-out: Interleukin-1 alpha (IL1a), IL1A (gene 3552); assay: BSK_LPS_IL1a: BioMAP Diversity Plus: LPS Assay for Interleukin-1 alpha (IL1a) Biomarker Activity (AID 2283080); settings: primary human HUVEC with PBMC; actives raise or lower the signal
# Outline: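 Primary human HUVEC and PBMC co-culture stimulated with LPS is dosed and harvested at 24 h. Both increases and decreases in ELISA-measured IL-1a are scored relative to DMSO.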
# [11] = read-out: Monocyte Chemoattractant Protein-1 (MCP1), CCL2 (gene 6347); assay: BSK_LPS_MCP1: BioMAP Diversity Plus: LPS Assay for Monocyte Chemoattractant Protein-1 (MCP1) Biomarker Activity (AID 2283081); settings: primary human HUVEC with PBMC; actives raise or lower the signal
# Outline: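 Values derive from bidirectional fitting against DMSO of ELISA-measured MCP-1 in a human primary endothelial and mononuclear cell co-culture, 24 h after chemical addition under LPS activation.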
# [12] = BSK_LPS_PGE2: BioMAP Diversity Plus: LPS Assay for Prostaglandin E2 (PGE2) Biomarker Activity (AID 2283082); settings: primary human HUVEC with PBMC; actives raise or lower the signal;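 on AC50: secreted prostaglandin E2 measured by ELISA in LPS-stimulated co-culture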
# Outline: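 PGE2 release measured by ELISA in an LPS-activated co-culture of human umbilical vein endothelial cells and peripheral blood mononuclear cells, read at 24 h post-dosing. DMSO served as baseline for bidirectional curve fitting.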
# [13] = read-out: Macrophage colony-stimulating factor (MCSF), CSF1 (gene 1435); assay: BSK_LPS_MCSF: BioMAP Diversity Plus: LPS Assay for Macrophage colony-stimulating factor (MCSF) Biomarker Activity (AID 2283083); settings: primary human HUVEC with PBMC; actives raise or lower the signal
# Outline: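 Bidirectional fit versus DMSO of ELISA-measured M-CSF in co-cultured human umbilical vein endothelial cells and PBMC, sampled 24 h after dosing.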
# [14] = read-out: Tumor necrosis factor (Homo sapiens) (UniProt P01375); assay: BSK_LPS_TNFa: BioMAP Diversity Plus: LPS Assay for Tumour Necrosis Factor alpha (TNFa) Biomarker Activity (AID 2283085); settings: primary human HUVEC with PBMC; actives raise or lower the signal;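 on AC50: TNFa protein level quantified by ELISA in the co-culture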
# Outline: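 TNFa was quantified by ELISA in LPS-activated co-cultures of human endothelial cells and PBMC, 24 h post-dosing. Both increases and decreases versus DMSO were fitted.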
# [15] = read-out: Vascular cell adhesion molecule 1 (VCAM1), VCAM1 (gene 7412); assay: BSK_LPS_VCAM1: BioMAP Diversity Plus: LPS Assay for Vascular cell adhesion molecule 1 (VCAM1) Biomarker Activity (AID 2283086); settings: primary human HUVEC with PBMC; actives raise or lower the signal
# Outline: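 VCAM-1 quantified by ELISA in an LPS-activated co-culture of human endothelial cells and peripheral blood mononuclear cells, read 24 h post-treatment. Fitted in both directions versus DMSO; parallel SRB staining flags overt cytotoxicity.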
# CD38, CD38 (gene 952) = assay: BSK_SAg_CD38: BioMAP Diversity Plus: SAg Assay for CD38 Biomarker Activity (AID 2283087); settings: primary human HUVEC with PBMC; actives raise or lower the signal
# Outline: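 CD38 quantified by ELISA (fluorescence) in a superantigen-activated endothelial cell–PBMC co-culture at 24 h post-dose. Activity fitted in both directions relative to DMSO; parallel SRB and Alamar Blue cytotoxicity read-outs.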
# CD40, CD40 (gene 958) [16] = assay: BSK_SAg_CD40: BioMAP Diversity Plus: SAg Assay for CD40 Biomarker Activity (AID 2283088); settings: primary human HUVEC with PBMC; actives raise or lower the signal
# Outline: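 Endpoint derived by fitting increases or decreases versus DMSO controls. CD40 is detected by fluorescence ELISA in a human vascular co-culture of endothelium and PBMC at 24 h.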
# CD69, CD69 (gene 969) = assay: BSK_SAg_CD69: BioMAP Diversity Plus: SAg Assay for CD69 Biomarker Activity (AID 2283089); settings: primary human HUVEC with PBMC; actives raise or lower the signal;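 on AC50: cell surface CD69 protein quantified by ELISA with fluorescence detection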
# Outline: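 HUVEC co-cultured with PBMC were dosed with chemical, and CD69 was measured by ELISA with fluorescence read-out 24 h later. Bidirectional curve fitting used DMSO as negative control and activity baseline.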
# Sequence of Tumor necrosis factor (Homo sapiens) (P01375 whole entry, looked up): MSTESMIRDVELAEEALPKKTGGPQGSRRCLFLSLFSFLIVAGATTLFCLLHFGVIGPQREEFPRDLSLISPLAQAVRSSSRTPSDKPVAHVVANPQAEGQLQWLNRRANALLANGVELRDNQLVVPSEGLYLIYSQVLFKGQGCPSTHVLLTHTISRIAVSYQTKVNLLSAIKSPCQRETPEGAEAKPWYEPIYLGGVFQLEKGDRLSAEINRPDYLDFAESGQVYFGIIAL
# Sequence of E-selectin (Homo sapiens) (P16581 whole entry, looked up): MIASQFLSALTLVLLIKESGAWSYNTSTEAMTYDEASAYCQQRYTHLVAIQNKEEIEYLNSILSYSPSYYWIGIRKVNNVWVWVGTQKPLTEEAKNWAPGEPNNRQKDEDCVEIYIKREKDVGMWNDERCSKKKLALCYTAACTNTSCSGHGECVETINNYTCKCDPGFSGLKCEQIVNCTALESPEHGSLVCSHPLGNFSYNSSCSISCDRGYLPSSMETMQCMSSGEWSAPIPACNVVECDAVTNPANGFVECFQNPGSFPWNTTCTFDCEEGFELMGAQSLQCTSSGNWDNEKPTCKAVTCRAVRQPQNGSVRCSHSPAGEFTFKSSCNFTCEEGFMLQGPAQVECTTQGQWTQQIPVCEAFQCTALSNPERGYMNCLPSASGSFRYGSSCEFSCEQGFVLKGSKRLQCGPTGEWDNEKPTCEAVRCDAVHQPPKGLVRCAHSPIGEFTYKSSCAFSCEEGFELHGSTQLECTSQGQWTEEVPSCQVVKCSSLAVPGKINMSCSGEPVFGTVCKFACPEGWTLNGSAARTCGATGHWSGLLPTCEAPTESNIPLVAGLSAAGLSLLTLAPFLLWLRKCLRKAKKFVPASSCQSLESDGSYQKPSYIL
structure (smiles),measurement,setting,value
CCOP(=S)(OCC)OC(Cl)C(Cl)(Cl)Cl (stereo not drawn),outcome,[1],inactive
same,outcome,[2],inactive
same,outcome,[3],inactive
same,outcome,[4],inactive
same,outcome,[5],inactive
same,outcome,"CD40, CD40 (gene 958) [6]",inactive
same,outcome,[7],inactive
same,outcome,[8],inactive
same,outcome,[9],inactive
same,outcome,[10],inactive
same,outcome,[11],inactive
same,AC50,[12],5.51 µM (active)
same,outcome,[13],inactive
same,AC50,[14],32.8 µM (active)
same,outcome,[15],inactive
same,AC50,"CD38, CD38 (gene 952)",30.8 µM (active)
same,outcome,"CD40, CD40 (gene 958) [16]",inactive
same,AC50,"CD69, CD69 (gene 969)",28.6 µM (active)
CC(=NC#N)N(C)Cc1ccc(Cl)nc1,outcome,[1],inactive
same,outcome,[2],inactive
same,outcome,[3],inactive
same,outcome,[4],inactive
same,outcome,[5],inactive
same,outcome,"CD40, CD40 (gene 958) [6]",inactive
same,outcome,[7],inactive
same,outcome,[8],inactive
same,outcome,[9],inactive
same,outcome,[10],inactive
same,outcome,[11],inactive
same,outcome,[12],inactive
same,outcome,[13],inactive
same,outcome,[14],inactive
same,outcome,[15],inactive
same,outcome,"CD38, CD38 (gene 952)",inactive
same,outcome,"CD40, CD40 (gene 958) [16]",inactive
same,outcome,"CD69, CD69 (gene 969)",inactive
CCCSP(=O)(OCC)Oc1ccc(Br)cc1Cl (stereo not drawn),outcome,[1],inactive
same,outcome,[2],inactive
same,outcome,[3],inactive
same,outcome,[4],inactive
same,outcome,[5],inactive
same,outcome,"CD40, CD40 (gene 958) [6]",inactive
same,outcome,[7],inactive
same,AC50,[8],30.2 µM (active)
same,outcome,[9],inactive
same,outcome,[10],inactive
same,outcome,[11],inactive
same,outcome,[12],inactive
same,outcome,[13],inactive
same,AC50,[14],35.3 µM (active)
same,AC50,"CD38, CD38 (gene 952)",30.5 µM (active)
same,AC50,"CD40, CD40 (gene 958) [16]",31.9 µM (active)
same,AC50,"CD69, CD69 (gene 969)",27.8 µM (active)
